Laboratory results from ChEMBL document CHEMBL2218924, “A broad activity screen in support of a chemogenomic map for kinase signalling research and drug discovery” (Biochem J, 2013).

How the values were obtained:
[1] = biological target: T1, Serine/threonine-protein kinase 17A (Homo sapiens) (UniProt Q9UEE5); conditions: at 10 µM
T1 sequence (whole entry): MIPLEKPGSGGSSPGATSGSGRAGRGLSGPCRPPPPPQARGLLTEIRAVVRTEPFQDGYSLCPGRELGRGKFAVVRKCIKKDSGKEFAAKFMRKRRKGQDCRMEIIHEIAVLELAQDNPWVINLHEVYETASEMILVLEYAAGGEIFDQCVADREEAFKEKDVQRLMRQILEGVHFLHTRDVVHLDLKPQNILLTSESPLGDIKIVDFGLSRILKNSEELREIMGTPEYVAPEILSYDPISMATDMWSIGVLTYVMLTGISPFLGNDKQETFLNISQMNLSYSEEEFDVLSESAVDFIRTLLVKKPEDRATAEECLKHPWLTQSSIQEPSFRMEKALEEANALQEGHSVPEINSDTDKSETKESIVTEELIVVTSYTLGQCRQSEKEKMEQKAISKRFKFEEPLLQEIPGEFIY

[2] = biological target: T2, Dual specificity tyrosine-phosphorylation-regulated kinase 2 (Homo sapiens) (UniProt Q92630); conditions: at 1 µM
T2 sequence (whole entry): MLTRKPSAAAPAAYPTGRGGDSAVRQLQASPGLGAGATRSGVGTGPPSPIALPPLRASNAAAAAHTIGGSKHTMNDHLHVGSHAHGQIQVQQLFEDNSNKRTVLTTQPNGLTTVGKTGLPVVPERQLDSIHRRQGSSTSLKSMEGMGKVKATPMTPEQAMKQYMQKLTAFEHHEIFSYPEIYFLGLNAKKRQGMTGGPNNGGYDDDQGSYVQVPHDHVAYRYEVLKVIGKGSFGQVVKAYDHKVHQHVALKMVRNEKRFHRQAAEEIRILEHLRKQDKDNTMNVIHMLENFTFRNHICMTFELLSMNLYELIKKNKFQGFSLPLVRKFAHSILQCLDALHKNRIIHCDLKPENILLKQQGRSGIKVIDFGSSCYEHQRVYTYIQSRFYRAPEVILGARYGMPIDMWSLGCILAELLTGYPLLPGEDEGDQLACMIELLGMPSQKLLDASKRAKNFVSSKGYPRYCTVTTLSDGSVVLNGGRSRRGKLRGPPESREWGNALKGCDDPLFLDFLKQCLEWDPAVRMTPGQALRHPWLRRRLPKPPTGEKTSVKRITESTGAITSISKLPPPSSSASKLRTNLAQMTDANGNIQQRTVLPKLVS

[3] = biological target: T2, Dual specificity tyrosine-phosphorylation-regulated kinase 2 (Homo sapiens); conditions: at 10 µM
[4] = biological target: T3, Ephrin type-A receptor 1 (Homo sapiens) (UniProt P21709); conditions: at 1 µM
T3 sequence (whole entry): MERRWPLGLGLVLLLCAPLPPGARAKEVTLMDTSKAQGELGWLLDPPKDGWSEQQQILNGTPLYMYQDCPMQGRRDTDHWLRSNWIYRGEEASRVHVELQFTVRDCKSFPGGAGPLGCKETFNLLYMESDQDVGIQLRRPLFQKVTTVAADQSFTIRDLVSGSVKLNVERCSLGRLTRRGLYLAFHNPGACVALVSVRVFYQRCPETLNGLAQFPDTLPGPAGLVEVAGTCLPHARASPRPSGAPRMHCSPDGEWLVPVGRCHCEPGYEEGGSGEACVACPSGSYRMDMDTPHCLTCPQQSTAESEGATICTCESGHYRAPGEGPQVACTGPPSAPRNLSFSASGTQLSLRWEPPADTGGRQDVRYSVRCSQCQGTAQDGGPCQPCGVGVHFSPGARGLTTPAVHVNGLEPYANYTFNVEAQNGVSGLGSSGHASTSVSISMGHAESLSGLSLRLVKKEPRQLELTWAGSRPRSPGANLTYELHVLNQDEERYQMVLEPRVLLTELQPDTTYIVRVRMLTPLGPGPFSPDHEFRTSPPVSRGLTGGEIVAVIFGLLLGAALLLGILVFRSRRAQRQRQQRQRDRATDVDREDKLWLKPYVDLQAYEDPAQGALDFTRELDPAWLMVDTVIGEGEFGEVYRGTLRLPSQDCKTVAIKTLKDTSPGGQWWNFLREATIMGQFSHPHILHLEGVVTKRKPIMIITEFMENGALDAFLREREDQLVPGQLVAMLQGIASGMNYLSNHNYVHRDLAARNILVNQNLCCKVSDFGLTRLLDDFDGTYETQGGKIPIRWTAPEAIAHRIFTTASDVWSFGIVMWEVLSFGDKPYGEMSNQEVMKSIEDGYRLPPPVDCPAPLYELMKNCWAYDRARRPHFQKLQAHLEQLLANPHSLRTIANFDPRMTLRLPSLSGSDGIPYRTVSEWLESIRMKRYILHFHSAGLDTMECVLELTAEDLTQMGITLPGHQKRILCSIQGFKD

[5] = biological target: T3, Ephrin type-A receptor 1 (Homo sapiens); conditions: at 10 µM
[6] = biological target: Ephrin type-A receptor 2 (Homo sapiens) (UniProt P29317); conditions: at 1 µM
[7] = biological target: Ephrin type-A receptor 2 (Homo sapiens) (UniProt P29317); conditions: at 10 µM
[8] = biological target: T4, Ephrin type-A receptor 3 (Homo sapiens) (UniProt P29320); conditions: at 1 µM
T4 sequence (whole entry): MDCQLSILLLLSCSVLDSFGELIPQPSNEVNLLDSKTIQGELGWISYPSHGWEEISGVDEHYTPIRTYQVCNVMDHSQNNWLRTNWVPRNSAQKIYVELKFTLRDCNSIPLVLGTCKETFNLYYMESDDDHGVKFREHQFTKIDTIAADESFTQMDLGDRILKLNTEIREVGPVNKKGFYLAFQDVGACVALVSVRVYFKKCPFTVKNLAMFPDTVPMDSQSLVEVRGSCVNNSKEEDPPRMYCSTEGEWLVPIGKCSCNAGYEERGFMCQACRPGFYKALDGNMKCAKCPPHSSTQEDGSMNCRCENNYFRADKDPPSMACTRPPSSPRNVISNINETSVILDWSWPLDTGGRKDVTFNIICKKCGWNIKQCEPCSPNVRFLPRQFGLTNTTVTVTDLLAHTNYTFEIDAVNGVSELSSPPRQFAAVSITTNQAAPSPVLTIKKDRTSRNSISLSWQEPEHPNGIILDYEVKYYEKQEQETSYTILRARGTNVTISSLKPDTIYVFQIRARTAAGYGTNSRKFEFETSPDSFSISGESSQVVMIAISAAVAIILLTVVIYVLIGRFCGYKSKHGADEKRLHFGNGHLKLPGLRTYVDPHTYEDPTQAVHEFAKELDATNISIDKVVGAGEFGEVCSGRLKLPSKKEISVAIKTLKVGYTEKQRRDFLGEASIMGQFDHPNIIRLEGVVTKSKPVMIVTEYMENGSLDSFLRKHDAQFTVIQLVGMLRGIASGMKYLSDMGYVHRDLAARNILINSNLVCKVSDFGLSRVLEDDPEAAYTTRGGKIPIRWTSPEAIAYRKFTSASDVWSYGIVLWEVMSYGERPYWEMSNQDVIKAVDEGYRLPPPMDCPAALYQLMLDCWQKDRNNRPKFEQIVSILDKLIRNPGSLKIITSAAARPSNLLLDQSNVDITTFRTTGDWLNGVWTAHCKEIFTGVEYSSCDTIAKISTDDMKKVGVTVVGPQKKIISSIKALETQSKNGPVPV

[9] = biological target: T4, Ephrin type-A receptor 3 (Homo sapiens); conditions: at 10 µM
[10] = biological target: Ephrin type-A receptor 4 (Homo sapiens) (UniProt P54764); conditions: at 1 µM
[11] = biological target: Ephrin type-A receptor 4 (Homo sapiens) (UniProt P54764); conditions: at 10 µM
[12] = biological target: Ephrin type-A receptor 5 (Homo sapiens) (UniProt P54756); conditions: at 1 µM
[13] = biological target: Ephrin type-A receptor 5 (Homo sapiens) (UniProt P54756); conditions: at 10 µM
[14] = biological target: Ephrin type-A receptor 7 (Homo sapiens) (UniProt Q15375); conditions: at 1 µM
[15] = biological target: Ephrin type-A receptor 7 (Homo sapiens) (UniProt Q15375); conditions: at 10 µM
[16] = biological target: T5, Ephrin type-A receptor 8 (Homo sapiens) (UniProt P29322); conditions: at 1 µM
T5 sequence (whole entry): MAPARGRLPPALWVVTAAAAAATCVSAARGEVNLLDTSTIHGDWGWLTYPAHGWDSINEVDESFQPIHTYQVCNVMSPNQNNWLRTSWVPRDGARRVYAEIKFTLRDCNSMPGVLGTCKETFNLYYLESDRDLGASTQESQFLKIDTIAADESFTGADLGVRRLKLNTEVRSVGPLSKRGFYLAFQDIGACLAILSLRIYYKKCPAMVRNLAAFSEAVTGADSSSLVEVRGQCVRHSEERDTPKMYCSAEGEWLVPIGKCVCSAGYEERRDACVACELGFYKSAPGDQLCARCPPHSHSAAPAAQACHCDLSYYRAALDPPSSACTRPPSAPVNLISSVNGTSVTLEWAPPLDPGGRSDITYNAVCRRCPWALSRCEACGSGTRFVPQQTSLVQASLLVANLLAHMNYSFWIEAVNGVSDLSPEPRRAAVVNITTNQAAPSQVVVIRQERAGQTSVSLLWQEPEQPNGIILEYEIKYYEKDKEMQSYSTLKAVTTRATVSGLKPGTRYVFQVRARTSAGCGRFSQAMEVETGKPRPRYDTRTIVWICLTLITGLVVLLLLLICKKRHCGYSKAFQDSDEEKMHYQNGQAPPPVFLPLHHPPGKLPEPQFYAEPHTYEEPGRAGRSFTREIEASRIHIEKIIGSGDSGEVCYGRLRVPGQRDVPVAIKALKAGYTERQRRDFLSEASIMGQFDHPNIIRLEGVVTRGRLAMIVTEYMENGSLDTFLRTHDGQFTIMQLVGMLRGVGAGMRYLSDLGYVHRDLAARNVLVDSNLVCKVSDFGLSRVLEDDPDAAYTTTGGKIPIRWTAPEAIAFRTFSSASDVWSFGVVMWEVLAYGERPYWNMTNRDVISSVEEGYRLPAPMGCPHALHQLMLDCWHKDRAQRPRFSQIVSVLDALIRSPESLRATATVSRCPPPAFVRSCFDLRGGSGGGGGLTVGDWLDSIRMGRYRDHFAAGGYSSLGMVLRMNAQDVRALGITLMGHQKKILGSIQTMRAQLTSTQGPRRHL

[17] = biological target: T5, Ephrin type-A receptor 8 (Homo sapiens); conditions: at 10 µM
[18] = biological target: T6, Ephrin type-B receptor 1 (Homo sapiens) (UniProt P54762); conditions: at 1 µM
T6 sequence (whole entry): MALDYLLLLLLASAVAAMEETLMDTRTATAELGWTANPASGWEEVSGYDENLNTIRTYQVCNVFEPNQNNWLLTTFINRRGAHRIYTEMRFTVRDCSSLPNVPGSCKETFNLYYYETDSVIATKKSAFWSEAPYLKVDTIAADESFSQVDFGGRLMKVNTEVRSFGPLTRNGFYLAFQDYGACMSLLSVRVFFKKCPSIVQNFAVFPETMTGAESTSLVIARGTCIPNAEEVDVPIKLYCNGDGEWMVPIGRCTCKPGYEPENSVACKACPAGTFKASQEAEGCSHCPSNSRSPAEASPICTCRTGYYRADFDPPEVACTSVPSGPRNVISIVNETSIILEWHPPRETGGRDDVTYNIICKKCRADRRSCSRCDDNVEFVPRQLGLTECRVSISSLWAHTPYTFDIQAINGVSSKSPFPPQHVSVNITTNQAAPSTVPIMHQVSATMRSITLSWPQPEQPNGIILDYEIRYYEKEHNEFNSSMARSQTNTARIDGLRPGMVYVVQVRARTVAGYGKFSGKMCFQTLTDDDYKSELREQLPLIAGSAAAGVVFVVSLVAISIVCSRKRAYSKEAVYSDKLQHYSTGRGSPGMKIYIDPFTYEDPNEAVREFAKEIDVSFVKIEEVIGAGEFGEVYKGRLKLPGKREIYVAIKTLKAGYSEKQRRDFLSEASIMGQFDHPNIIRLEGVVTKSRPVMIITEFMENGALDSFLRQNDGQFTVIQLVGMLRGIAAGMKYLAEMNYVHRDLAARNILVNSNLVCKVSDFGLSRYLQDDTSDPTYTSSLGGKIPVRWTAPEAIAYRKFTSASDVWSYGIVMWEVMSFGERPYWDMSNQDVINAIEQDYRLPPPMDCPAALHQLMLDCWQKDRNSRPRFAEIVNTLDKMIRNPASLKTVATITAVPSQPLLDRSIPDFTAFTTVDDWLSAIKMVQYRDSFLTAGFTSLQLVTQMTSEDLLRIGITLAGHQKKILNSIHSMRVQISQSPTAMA

[19] = biological target: Epidermal growth factor receptor (Homo sapiens) (UniProt P00533); conditions: at 1 µM
[20] = biological target: Epidermal growth factor receptor (Homo sapiens) (UniProt P00533); conditions: at 10 µM

Sequence of Ephrin type-A receptor 5 (Homo sapiens) (P54756 whole entry): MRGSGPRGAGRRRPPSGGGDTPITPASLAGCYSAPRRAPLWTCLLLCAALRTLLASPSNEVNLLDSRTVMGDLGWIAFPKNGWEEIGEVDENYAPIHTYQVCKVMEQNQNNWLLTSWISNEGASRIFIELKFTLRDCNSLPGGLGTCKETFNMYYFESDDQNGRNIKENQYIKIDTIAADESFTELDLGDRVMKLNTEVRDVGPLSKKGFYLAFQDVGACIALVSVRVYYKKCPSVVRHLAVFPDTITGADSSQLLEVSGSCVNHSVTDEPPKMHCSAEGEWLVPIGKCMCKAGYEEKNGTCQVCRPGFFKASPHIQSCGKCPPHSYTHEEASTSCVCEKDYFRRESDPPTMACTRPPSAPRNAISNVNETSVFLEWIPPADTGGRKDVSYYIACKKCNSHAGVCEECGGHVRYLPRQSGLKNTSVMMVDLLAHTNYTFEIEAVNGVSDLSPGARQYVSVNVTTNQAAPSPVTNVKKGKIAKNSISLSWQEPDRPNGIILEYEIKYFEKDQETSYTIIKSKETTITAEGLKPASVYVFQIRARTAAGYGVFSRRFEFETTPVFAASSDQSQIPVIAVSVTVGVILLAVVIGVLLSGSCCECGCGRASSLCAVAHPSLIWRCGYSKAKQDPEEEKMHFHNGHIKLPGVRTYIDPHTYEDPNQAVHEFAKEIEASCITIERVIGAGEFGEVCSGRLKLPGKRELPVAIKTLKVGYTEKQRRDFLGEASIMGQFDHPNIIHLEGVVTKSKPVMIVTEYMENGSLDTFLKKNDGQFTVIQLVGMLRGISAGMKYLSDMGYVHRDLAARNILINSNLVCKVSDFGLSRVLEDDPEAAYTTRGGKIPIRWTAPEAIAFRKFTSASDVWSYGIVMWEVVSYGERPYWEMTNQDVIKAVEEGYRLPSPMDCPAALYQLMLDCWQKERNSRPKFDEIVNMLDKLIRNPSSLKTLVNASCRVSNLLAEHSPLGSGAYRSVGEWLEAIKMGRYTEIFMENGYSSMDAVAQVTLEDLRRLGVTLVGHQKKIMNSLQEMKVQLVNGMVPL
Sequence of Ephrin type-A receptor 4 (Homo sapiens) (P54764 whole entry): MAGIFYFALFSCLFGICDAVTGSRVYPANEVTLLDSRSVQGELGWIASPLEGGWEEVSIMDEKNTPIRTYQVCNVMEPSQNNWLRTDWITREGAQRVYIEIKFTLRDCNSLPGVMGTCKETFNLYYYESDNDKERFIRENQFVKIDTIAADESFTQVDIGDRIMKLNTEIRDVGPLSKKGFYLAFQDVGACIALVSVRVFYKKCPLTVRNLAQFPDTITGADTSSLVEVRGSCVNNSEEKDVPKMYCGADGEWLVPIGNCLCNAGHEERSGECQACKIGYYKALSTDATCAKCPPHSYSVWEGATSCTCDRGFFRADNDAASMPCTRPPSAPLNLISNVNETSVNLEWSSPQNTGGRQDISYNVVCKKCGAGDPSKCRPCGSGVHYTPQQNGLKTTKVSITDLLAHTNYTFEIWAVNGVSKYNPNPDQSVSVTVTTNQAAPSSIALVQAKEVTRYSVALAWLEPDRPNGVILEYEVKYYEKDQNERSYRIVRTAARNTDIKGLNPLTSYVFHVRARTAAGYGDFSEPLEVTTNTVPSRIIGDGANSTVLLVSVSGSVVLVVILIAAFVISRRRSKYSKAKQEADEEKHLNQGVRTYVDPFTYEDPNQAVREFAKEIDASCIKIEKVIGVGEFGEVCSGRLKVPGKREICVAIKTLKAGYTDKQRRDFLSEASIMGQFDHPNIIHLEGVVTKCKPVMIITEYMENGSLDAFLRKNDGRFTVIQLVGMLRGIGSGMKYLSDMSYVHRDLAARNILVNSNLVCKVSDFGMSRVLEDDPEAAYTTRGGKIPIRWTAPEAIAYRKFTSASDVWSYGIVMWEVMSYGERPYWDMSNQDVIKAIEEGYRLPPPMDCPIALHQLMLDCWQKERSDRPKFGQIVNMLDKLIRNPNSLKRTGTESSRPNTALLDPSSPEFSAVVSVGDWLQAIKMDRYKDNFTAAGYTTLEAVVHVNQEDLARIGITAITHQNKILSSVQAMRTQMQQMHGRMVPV
Sequence of Ephrin type-A receptor 2 (Homo sapiens) (P29317 whole entry): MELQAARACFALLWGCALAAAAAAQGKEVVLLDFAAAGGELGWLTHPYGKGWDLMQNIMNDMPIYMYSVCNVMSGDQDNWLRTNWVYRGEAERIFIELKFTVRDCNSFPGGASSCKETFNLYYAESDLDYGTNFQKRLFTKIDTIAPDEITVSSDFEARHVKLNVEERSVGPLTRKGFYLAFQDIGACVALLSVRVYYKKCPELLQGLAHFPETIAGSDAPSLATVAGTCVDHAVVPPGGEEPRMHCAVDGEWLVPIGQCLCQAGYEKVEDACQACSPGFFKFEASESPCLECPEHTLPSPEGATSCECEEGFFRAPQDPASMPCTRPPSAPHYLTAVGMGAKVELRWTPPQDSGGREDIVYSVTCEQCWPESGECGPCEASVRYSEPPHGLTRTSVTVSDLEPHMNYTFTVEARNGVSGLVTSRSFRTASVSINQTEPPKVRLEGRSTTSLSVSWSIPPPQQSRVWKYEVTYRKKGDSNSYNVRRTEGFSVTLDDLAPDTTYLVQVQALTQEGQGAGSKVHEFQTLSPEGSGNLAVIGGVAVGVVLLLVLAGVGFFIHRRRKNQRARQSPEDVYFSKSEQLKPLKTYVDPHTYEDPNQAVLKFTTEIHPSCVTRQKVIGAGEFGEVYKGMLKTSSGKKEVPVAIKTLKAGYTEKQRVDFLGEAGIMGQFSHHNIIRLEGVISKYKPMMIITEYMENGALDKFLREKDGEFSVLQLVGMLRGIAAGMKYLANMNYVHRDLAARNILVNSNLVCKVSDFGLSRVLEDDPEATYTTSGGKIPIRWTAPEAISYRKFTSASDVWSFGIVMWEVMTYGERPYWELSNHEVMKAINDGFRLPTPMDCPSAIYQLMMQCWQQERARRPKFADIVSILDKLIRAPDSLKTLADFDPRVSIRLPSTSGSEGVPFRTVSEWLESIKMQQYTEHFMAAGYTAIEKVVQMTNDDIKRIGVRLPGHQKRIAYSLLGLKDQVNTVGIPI
Sequence of Ephrin type-A receptor 7 (Homo sapiens) (Q15375 28-998 limits assumed): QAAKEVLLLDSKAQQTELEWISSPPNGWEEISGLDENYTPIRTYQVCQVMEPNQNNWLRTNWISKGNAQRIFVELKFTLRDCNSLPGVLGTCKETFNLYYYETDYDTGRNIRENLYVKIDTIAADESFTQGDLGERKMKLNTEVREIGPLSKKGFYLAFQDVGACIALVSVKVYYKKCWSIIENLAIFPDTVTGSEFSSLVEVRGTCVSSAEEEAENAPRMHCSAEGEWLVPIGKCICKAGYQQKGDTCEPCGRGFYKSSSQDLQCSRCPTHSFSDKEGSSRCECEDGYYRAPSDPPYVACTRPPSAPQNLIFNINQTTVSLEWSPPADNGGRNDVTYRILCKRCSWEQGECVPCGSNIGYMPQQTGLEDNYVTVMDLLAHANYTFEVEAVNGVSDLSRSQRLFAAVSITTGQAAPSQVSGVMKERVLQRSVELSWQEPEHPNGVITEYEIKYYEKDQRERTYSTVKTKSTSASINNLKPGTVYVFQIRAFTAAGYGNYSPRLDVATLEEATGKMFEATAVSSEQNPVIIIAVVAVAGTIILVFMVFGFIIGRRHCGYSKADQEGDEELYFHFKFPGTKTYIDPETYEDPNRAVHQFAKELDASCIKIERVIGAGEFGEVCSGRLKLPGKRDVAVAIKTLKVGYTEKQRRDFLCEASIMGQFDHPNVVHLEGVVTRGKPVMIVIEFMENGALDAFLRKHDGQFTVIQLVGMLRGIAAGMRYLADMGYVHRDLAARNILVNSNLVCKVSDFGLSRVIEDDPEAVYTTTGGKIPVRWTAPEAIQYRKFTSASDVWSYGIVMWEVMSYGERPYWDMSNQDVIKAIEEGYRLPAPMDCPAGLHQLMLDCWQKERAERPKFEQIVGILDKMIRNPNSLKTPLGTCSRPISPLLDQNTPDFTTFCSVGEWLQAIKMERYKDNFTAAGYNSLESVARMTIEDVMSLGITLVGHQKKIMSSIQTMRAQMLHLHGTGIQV

| SMILES | residual activity [1] [%] | residual activity [2] [%] | residual activity [3] [%] | residual activity [4] [%] | residual activity [5] [%] | residual activity [6] [%] | residual activity [7] [%] | residual activity [8] [%] | residual activity [9] [%] | residual activity [10] [%] | residual activity [11] [%] | residual activity [12] [%] | residual activity [13] [%] | residual activity [14] [%] | residual activity [15] [%] | residual activity [16] [%] | residual activity [17] [%] | residual activity [18] [%] | residual activity [19] [%] | residual activity [20] [%] |
| --- | --- | --- | --- | --- | --- | --- | --- | --- | --- | --- | --- | --- | --- | --- | --- | --- | --- | --- | --- | --- |
| COc1cccc(-c2cc(=O)c3ccccc3o2)c1N | 70 | 100 | 94 | 99 | 92 | 97 | 117 | 110 | 108 | 109 | 108 | 118 | 96 | 98 | 97 | 105 | 104 | 118 |  |  |
| O=C1c2ccccc2-[n+]2ccc3c([nH]c4ccccc43)c21 | 114 | 99 | 92 | 78 | 91 | 89 | 101 | 89 | 81 | 103 | 104 | 116 | 102 | 85 | 79 | 89 | 85 | 85 |  |  |
| COc1ccc(CNc2nc(N(CCO)CCO)nc3c2ncn3C(C)C)cc1 | 85 | 87 | 67 | 95 | 81 | 95 | 117 | 82 | 90 | 110 | 110 | 126 | 105 | 92 | 73 | 99 | 88 | 105 | 97 | 116 |
| Oc1n[nH]c2nnc(-c3c(-c4ccccc4)nn4ccccc34)cc12 | 34 | 99 | 95 | 93 | 79 | 92 | 109 | 94 | 90 | 96 | 103 | 113 | 95 | 94 | 88 | 86 | 89 | 97 |  |  |
